# Data published in PubChem BioAssay AID2515 (National Center for Advancing Translational Sciences (NCATS), 2010).
# Results filed as inconclusive are left out. A call without a number means that no potency is given here. The source made the active and inactive calls. Calls come from the whole dose curve; as a rule, active = well fitted inhibition curve with a large enough effect; inconclusive = small, poorly fitted or top-dose-only effect; inactive = flat fitted curve, though single readings scatter.
# Molecular target: Luciferin 4-monooxygenase (Photinus pyralis) (UniProt P08659)
# Sequence (P08659 whole entry, looked up, canonical isoform): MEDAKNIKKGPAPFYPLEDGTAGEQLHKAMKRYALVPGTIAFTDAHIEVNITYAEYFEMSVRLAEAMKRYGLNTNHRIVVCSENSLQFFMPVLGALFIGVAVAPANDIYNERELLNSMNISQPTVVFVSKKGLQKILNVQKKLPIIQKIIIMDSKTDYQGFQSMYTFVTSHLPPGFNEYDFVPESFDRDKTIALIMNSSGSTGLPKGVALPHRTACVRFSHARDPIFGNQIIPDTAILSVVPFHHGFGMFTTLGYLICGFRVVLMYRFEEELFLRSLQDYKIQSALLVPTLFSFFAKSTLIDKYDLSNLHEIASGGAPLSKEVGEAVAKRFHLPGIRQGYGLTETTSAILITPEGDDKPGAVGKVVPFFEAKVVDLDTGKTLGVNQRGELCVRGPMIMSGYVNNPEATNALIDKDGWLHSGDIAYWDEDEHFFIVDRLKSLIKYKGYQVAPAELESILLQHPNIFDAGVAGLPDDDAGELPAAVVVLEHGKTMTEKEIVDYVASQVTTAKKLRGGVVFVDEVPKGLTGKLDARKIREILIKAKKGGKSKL
# Assay: Counterscreen Assay for Enhancers of SMN2 Splice Variant Expression: Interaction with Luciferase Reporter for Probe SAR
# Conditions: purified firefly luciferase, luminescence inhibition; series mostly up to 51 µM
# Source text: NIH Chemical Genomics Center [NCGC] NIH Molecular Libraries Probe Production centers Network [MLPCN] MLPCN Grant: R03 MH084179-01 Assay Submitter (PI): Elliot Androphy NCGC Assay Overview: Spinal muscular atrophy (SMA) is caused by insufficient levels of the survival motor neuron protein SMN. The SMN locus on chromosome 5q13 contains two inverted copies of SMN called SMN1 and SMN2 which are 99% identical at the amino acid level. SMN1 is a fully functional protein and SMN2 skips exon 7 90% of the time. Skipping of exon 7 produces non-functional protein product. 10% of the SMN2 protein includes exon 7 and is fully functional. In the SMA disease state, mutations in the SMN1 locus are the cause of the disease state. Because only 10% of SMN2 is of the fully functional form, it is not sufficient to overcome the deficiency produced by the loss of the SMN1 product. A therapy that either increases the amount of SMN2 product made increases the inclusion of exon 7 has been proposed for the treatment of SMA. We have designed an assay to identify small molecules that can increase the amount of functional SMN2 product by appending a luciferase reporter gene after the native SMN2 gene, such that inclusion of exon 7 in the expressed product places the luciferase sequence in frame, thus generating functional luciferase enzyme. One potential source of false positives in the primary screening assay is stabilization of the reporter luciferase via direct binding. This assay attempts to identify such compounds by screening directly for luciferase activity in the absence of the cellular system.
# NCGC Assay Protocol Summary: The primary screen utilizes a luciferase reporter gene assay, combining the promoter and splicing based cassettes in tandem with the major portion of the native SMN1 cDNA, and then transfected into HEK293 cells. Compounds that modulate luciferase signal presumably modulate expression of […]. In this assay, we utilize purified firefly luciferase in lieu of a cellular reporter to identify compounds interacting directly with luciferase in the primary screen. Sequence, Parameter, Value, Description (1) Reagent, 2.5 uL, Enzyme in buffer (note A) (2) Compound, 23 nL, From stock solutions (3) Time, 5 minutes, Room temp (4) Reagent#2.5 ul, Luciferase detection reagent (note B) (5) Detector, 1 sec integrate, Luminescent read on Viewlux (note C) Sigma enzyme (1 mg) considered to be MW 61,000 diluted in 357 ul assay buffer to 50 uM stock. A - Enzyme and buffer consists of 50 mM Tris-acetate pH 7.6, 10 mM Mg acetate 0.05% BSA, 0.01% Tween and 5 nM firefly luciferase B - Detection reagent = britelite plus diluted 1:10 in PBS C - Viewlux settings were 1 second integration medium sensitivity Keywords: Spinal muscular atrophy, SMA, SMN2, high throughput screening, MLSMR, MLPCN, NIH Roadmap, qHTS and NCGC
row,SMILES,Potency
1,NC(=O)C1CCN(c2nc(-c3ccc4ccccc4c3)cs2)CC1,31.8 µM (active)
2,NC(=O)C1CCN(c2nc(-c3ccccc3N)cs2)CC1,inactive
3,Cn1ccc2cc(-c3csc(N4CCC(C(N)=O)CC4)n3)ccc21,10.1 µM (active)
4,CN(C)c1ccccc1-c1csc(N2CCC(C(N)=O)CC2)n1,inactive
5,NC(=O)C1CCN(c2nc(-c3ccc(Br)cc3)cs2)CC1,40.1 µM (active)
6,NC(=O)C1CCN(c2nc(-c3cccc(N)c3)cs2)CC1,inactive
7,Cc1ccc(-c2csc(N3CCC(C(N)=O)CC3)n2)cc1,12.7 µM (active)
8,CN(C)C(=O)c1cccc(-c2csc(N3CCC(C(N)=O)CC3)n2)c1,inactive
9,CN(C)c1cccc(-c2csc(N3CCC(C(N)=O)CC3)n2)c1,12.7 µM (active)
10,NC(=O)C1CCN(c2nc(-c3cccnc3)cs2)CC1,inactive
11,NC(=O)C1CCN(c2nc(-c3cc4ccccc4o3)cs2)CC1,31.8 µM (active)
12,CS(=O)(=O)c1cccc(-c2csc(N3CCC(C(N)=O)CC3)n2)c1,inactive
13,NC(=O)C1CCN(c2nc(-c3ccc(F)cc3)cs2)CC1,28.4 µM (active)
14,NC(=O)C1CCN(c2nc(-c3ccccc3C(F)(F)F)cs2)CC1,inactive
15,CS(=O)(=O)c1ccccc1-c1csc(N2CCC(C(N)=O)CC2)n1,inactive
16,NC(=O)C1CCN(c2nc(-c3ccccc3F)cs2)CC1,35.7 µM (active)
17,NC(=O)C1CCN(c2nc(-c3ccc4c(c3)OCCO4)cs2)CC1,4.5 µM (active)
18,Cc1noc(C)c1-c1csc(N2CCC(C(N)=O)CC2)n1,inactive
